{"source": "PubChem BioAssay AID743395", "about": "(Broad Institute, 2014)", "note": "Out of some 1,200 compounds screened, about 480 (40%) were called active. No rule for the calls is given here. The set was probably picked from earlier hits. These entries were drawn from the full list. Entries with a potency or affinity are not part of this list.", "data": [{"experiment": "HepG2 cell cytotoxicity, dose response, cytotoxicity control, CellTiter-Glo luminescence, cherry-pick, set 2 (AID 743395)", "details": "HepG2 viability, CellTiter-Glo ATP luminescence, 72 h; series mostly up to 26 µM", "values": [{"smiles": "COc1cc2c(cc1OC)C(c1cccs1)N(C(=O)c1cccnc1)CC2", "note": "(stereo unspecified)", "outcome": "inactive"}, {"smiles": "Cc1cc(C(=O)CN2CCN(CC(=O)Nc3ccc(F)cc3)CC2)c(C)n1C1CC1", "outcome": "inactive"}, {"smiles": "CCCOc1ccc(C(=O)CCCC(=O)c2ccc(OCCC)cc2)cc1", "outcome": "inactive"}, {"smiles": "CCOc1ccc(C(=O)NCC(=O)N2CCN(Cc3ccccc3)CC2)cc1", "outcome": "inactive"}, {"smiles": "CN1/C(=C\\C=C2/SC(=S)N(CC(=O)O)C2=O)C(C)(C)c2ccccc21", "outcome": "inactive"}, {"smiles": "C=CCN(CC=C)C(=S)Nc1ccc(OC)c(OC)c1", "outcome": "inactive"}, {"smiles": "CCOc1ccc(C(=O)NNC(=O)CCNC(=O)c2ccc(Br)cc2)cc1OC", "outcome": "inactive"}, {"smiles": "Cc1ccc(CNC(=O)COC(=O)c2ccc(S(=O)(=O)N(C)C)cc2)cc1", "outcome": "inactive"}, {"smiles": "Cc1nnc(NC(=O)CSc2nccn2-c2cccc(C)c2C)s1", "outcome": "inactive"}, {"smiles": "Cc1cc(Br)c(NC(=O)C(C)Sc2nnnn2C)c(Br)c1", "note": "(stereo unspecified)", "outcome": "inactive"}, {"smiles": "NS(=O)(=O)c1ccc(NNC(=O)c2ccc(Br)o2)c([N+](=O)[O-])c1", "outcome": "inactive"}, {"smiles": "CC(C)NC(=O)c1ccc(COc2cccc3ccccc23)o1", "outcome": "inactive"}, {"smiles": "Cc1cc(C(=O)NNC(=O)c2ccc(Cl)c(S(N)(=O)=O)c2)c(C)o1", "outcome": "inactive"}, {"smiles": "Cc1ccc(S(=O)(=O)N2CCOCC2)cc1NC(=O)CSc1n[nH]c(N)n1", "outcome": "inactive"}, {"smiles": "O=C(Nc1ccccc1F)N1C[C@H]2[C@@H](c3ccccc31)[C@@H](CO)N2C(=O)c1ccccn1", "outcome": "inactive"}, {"smiles": "COc1ccccc1NS(=O)(=O)c1cc(C(=O)N2CCCCCC2)ccc1C", "outcome": "inactive"}, {"smiles": "COc1ccccc1NS(=O)(=O)c1cc(N=N/C(C(=O)Nc2ccc(Cl)cc2)=C(/C)O)ccc1C", "outcome": "inactive"}, {"smiles": "O=C(NC(=S)Nc1ccc(-c2ccccc2)cc1)c1ccccc1", "outcome": "inactive"}, {"smiles": "Cc1ccc(C(=O)NNC(=O)c2ccc(S(=O)(=O)N3CCCCC3)cc2)cc1", "outcome": "inactive"}, {"smiles": "COc1ccccc1N1CC(C(=O)Nc2ccc(S(=O)(=O)N3CCCC3)cc2)CC1=O", "note": "(stereo unspecified)", "outcome": "inactive"}, {"smiles": "CNC(=O)C1CC(=O)N(c2ccc(OCC(=O)Nc3ccccc3)cc2)C1", "note": "(stereo unspecified)", "outcome": "inactive"}, {"smiles": "COc1ccc(C2=NOC(C(=O)NCc3ccccc3)C2)cc1", "note": "(stereo unspecified)", "outcome": "inactive"}, {"smiles": "COc1ccc(Cc2nnc(NC(=O)c3ccc(F)cc3)s2)cc1OC", "outcome": "inactive"}, {"smiles": "COc1ccc2c(c1)c(CC(=O)OCC(=O)O)c(C)n2C(=O)c1ccc(Cl)cc1", "outcome": "inactive"}, {"smiles": "Cc1ccc(S(=O)(=O)N2CCN(C(=O)COC(=O)/C=C/c3ccc(Cl)cc3)CC2)c(C)c1", "outcome": "inactive"}, {"smiles": "N#Cc1ncn(C2OC(CO)C(O)C2O)c1N", "note": "(stereo unspecified)", "outcome": "inactive"}, {"smiles": "Cc1cc(Cl)cc(C)c1OCCn1ccnc1", "outcome": "inactive"}, {"smiles": "Cc1ccc(NC(=O)COC(=O)CCC2CCCC2)c(Br)c1", "outcome": "inactive"}, {"smiles": "COc1ccc2c3c([nH]c2c1)[C@@H](CO)N(S(=O)(=O)c1cn(C)cn1)CC31CCN(CC2CCCCC2)CC1", "outcome": "inactive"}, {"smiles": "CCCC(=O)Nc1ccc2c(c1)C(=O)N(C)C[C@@H](OC)[C@H](C)CN(C(=O)CN1CCOCC1)[C@H](C)CO2", "outcome": "inactive"}, {"smiles": "Cc1ccc(/C=N/NC(=O)C2COc3ccccc3O2)s1", "note": "(stereo unspecified)", "outcome": "inactive"}, {"smiles": "NS(=O)(=O)c1ccc(Cl)c(S(N)(=O)=O)c1", "outcome": "inactive"}, {"smiles": "CCN(CC)c1ccc(/C=C(/C#N)c2nc3ccc(C)cc3[nH]2)c(OC(C)C)c1", "outcome": "inactive"}, {"smiles": "Cc1cc(C)c(C(=O)NC2CCCc3c2cnn3-c2cccc(C)c2C)o1", "note": "(stereo unspecified)", "outcome": "inactive"}, {"smiles": "CCNC(=S)NNC(=O)CC(C)C", "outcome": "inactive"}, {"smiles": "O=C(/C=C/c1ccco1)NC(=S)Nc1nc(-c2ccc3ccccc3c2)cs1", "outcome": "inactive"}, {"smiles": "CC(=O)NC(=S)Nc1ccc(NC(=S)NC(=O)/C=C/c2ccco2)cc1", "outcome": "inactive"}, {"smiles": "CN(C(=O)c1ccccc1C(=O)OCC(=O)Nc1ccc(S(N)(=O)=O)cc1)c1ccccc1", "outcome": "inactive"}, {"smiles": "CCCCc1nc(Cl)c(CO)n1Cc1ccc(-c2ccccc2-c2nn[nH]n2)cc1", "outcome": "inactive"}, {"smiles": "COc1cc(NC(=O)COC(=O)c2n[nH]c3ccccc23)c(C)cc1[N+](=O)[O-]", "outcome": "inactive"}, {"smiles": "COCCSc1ccccc1C(=O)Nc1cc([N+](=O)[O-])ccc1OC", "outcome": "inactive"}, {"smiles": "C=CCn1c(SCC(=O)N(C)C2CCS(=O)(=O)C2)nc2ccccc2c1=O", "note": "(stereo unspecified)", "outcome": "inactive"}, {"smiles": "COC(=O)c1cc2c(=O)c3ccccc3oc2nc1/C=C/N(C)C", "outcome": "inactive"}, {"smiles": "O=C(Cc1ccccn1)NCC[C@@H]1CC[C@H](NC(=O)Nc2ccc(C(F)(F)F)cc2)[C@H](CO)O1", "outcome": "inactive"}, {"smiles": "CCOC(=O)C1=CN(Cc2ccco2)S(=O)(=O)NC1c1ccc(C(F)(F)F)cc1", "note": "(stereo unspecified)", "outcome": "inactive"}, {"smiles": "Cc1cc(C(=O)CN2C(=O)C(=O)N(Cc3ccccc3)C2=O)c(C)n1Cc1ccccc1", "outcome": "inactive"}, {"smiles": "CC(C)[N+]1(C)[C@@H]2CC[C@@H]1CC(OC(=O)C(CO)c1ccccc1)C2", "note": "(stereo partly specified)", "outcome": "inactive"}, {"smiles": "Cc1noc(C)c1NC(=O)N(C)C[C@H]1Oc2cc(C#CCC3CCCC3)ccc2S(=O)(=O)N([C@@H](C)CO)C[C@@H]1C", "outcome": "inactive"}, {"smiles": "CCC1(C)Cc2ccccc2-c2nc[nH]c(=O)c21", "note": "(stereo unspecified)", "outcome": "inactive"}, {"smiles": "O=S(=O)(c1ccc(OCc2ccc(Br)cc2)cc1)N1CCOCC1", "outcome": "inactive"}, {"smiles": "COc1cc(C(c2sc3nc(C)nn3c2O)N2CCN(c3ccccc3)CC2)cc(OC)c1OC", "note": "(stereo unspecified)", "outcome": "inactive"}, {"smiles": "Cn1nnnc1N=N/C(=N/Nc1ccccc1)c1ccccc1", "outcome": "inactive"}, {"smiles": "Cc1cccc(C(=O)NCC(=O)OCC(=O)N(C)CC(=O)Nc2ccccc2Cl)c1", "outcome": "inactive"}, {"smiles": "C[C@H]1CN([C@@H](C)CO)S(=O)(=O)c2ccc(/C=C/c3ccccc3)cc2O[C@H]1CN(C)Cc1ccccc1", "outcome": "inactive"}, {"smiles": "COc1ccccc1C#Cc1ccc2c(c1)O[C@H](CN(C)Cc1cccnc1)[C@H](C)CN([C@@H](C)CO)S2(=O)=O", "outcome": "inactive"}, {"smiles": "COc1ccccc1C#Cc1ccc2c(c1)O[C@@H](CN(C)Cc1cccnc1)[C@H](C)CN([C@@H](C)CO)S2(=O)=O", "outcome": "inactive"}, {"smiles": "C[C@@H]1CN([C@H](C)CO)S(=O)(=O)c2ccc(C#Cc3ccccc3F)cc2O[C@H]1CN(C)C(=O)Cc1cccnc1", "outcome": "inactive"}, {"smiles": "O=C(NC1CCCCC1)c1cc(C2CC2)nn1-c1ccccc1", "outcome": "inactive"}, {"smiles": "O=C(CNC1CCCCC1)NN=C(c1ccccc1)c1ccccc1", "outcome": "inactive"}, {"smiles": "CC(=O)Nc1cccc(NC(=O)CN2c3cccc4cccc(c34)S2(=O)=O)c1", "outcome": "inactive"}, {"smiles": "Cc1cc(Nc2ccc(Br)cc2)nc2ccccc12", "outcome": "inactive"}, {"smiles": "CC(=O)Nc1ccc(S(=O)(=O)Nc2cccc(-c3nc4cc(C)ccc4o3)c2)cc1", "outcome": "inactive"}, {"smiles": "Clc1ccc(Nc2ccc3ccccc3n2)cc1", "outcome": "inactive"}, {"smiles": "CC(=O)Nc1ccc(S(=O)(=O)N2c3ccccc3C(C)=CC2(C)C)cc1", "outcome": "inactive"}, {"smiles": "CCC1(C2=CCCCC2)C(=O)NC(=S)N=C1N", "note": "(stereo unspecified)", "outcome": "inactive"}, {"smiles": "Cc1cccc(S(=O)(=O)N2C[C@H]3[C@@H](c4ccccc42)[C@H](CO)N3CC2CCCC2)c1", "outcome": "inactive"}, {"smiles": "N#Cc1ccc(-c2ccc3c(c2)[C@H]2[C@H](CCN2S(=O)(=O)c2ccccc2F)[C@@H](CO)N3)cc1", "outcome": "inactive"}, {"smiles": "COc1cccc(-c2ccc([C@H]3[C@@H](CO)N(C(=O)c4ccccn4)[C@H]3C#N)cc2)c1", "outcome": "inactive"}, {"smiles": "N#Cc1ccc(-c2ccc(C3[C@@H]4CN(C(=O)C5CCC5)C[C@H]3N4)cc2)cc1", "note": "(stereo partly specified)", "outcome": "inactive"}, {"smiles": "CCCNC(=O)N1CC2(CN(S(=O)(=O)c3cccc(OC)c3)C2)c2c(n(C)c3cc(OC)ccc23)[C@H]1CO", "outcome": "inactive"}, {"smiles": "CCOC(=O)/C(=C/C=C1\\Sc2cc(C)c(C)cc2N1CC)C(C)=O", "outcome": "inactive"}, {"smiles": "COCC(C)n1c(SCC(=O)N2CC(=O)Nc3ccccc32)nc2ccccc2c1=O", "note": "(stereo unspecified)", "outcome": "inactive"}, {"smiles": "CCN(CC(=O)Nc1c(F)cccc1F)C(=O)C1CC1", "outcome": "inactive"}, {"smiles": "CN(c1ccc(OCCOc2ccccc2Cl)cc1)S(=O)(=O)c1ccccc1", "outcome": "inactive"}, {"smiles": "Cn1c(=O)c(NC2CCCCC2)c2c3c(cccc31)C(=O)c1ccccc1-2", "outcome": "inactive"}, {"smiles": "O=C1c2cccc3c(N4CCCCC4)ccc(c23)C(=O)N1c1cccc(O)c1", "outcome": "inactive"}, {"smiles": "Cc1cccc(C(=O)N(Cc2ccco2)c2c(N)n(Cc3ccccc3)c(=O)[nH]c2=O)c1", "outcome": "inactive"}, {"smiles": "O=C(COC(=O)/C=C/c1ccccc1Cl)NC(=O)NCc1ccccc1", "outcome": "inactive"}, {"smiles": "CC1CN(S(=O)(=O)c2ccc(C(=O)Nc3ccccc3F)cc2)CC(C)O1", "note": "(stereo unspecified)", "outcome": "inactive"}, {"smiles": "COc1ccccc1N(C)S(=O)(=O)c1ccc(C(=O)Nc2nccs2)cc1", "outcome": "inactive"}, {"smiles": "c1ccc(-c2csc(NC3=NCCCCC3)n2)cc1", "outcome": "inactive"}, {"smiles": "CCOc1cc(OCC)c(C(C)=O)cc1OCC", "outcome": "inactive"}, {"smiles": "CCn1c(SCC(=O)N/N=C/c2ccc(O)c(OC)c2)nc2ccccc21", "outcome": "inactive"}, {"smiles": "COc1cccc2c1C(=O)C=C(C)C2=O", "outcome": "inactive"}, {"smiles": "Cc1ccc(NC(=O)c2ccc(Cl)c(S(=O)(=O)Nc3c(C)n(C)n(-c4ccccc4)c3=O)c2)cc1Cl", "outcome": "inactive"}, {"smiles": "O=c1[nH]c(CN2CCN(c3ccc(O)cc3)CC2)nc2scc(-c3ccc(Cl)cc3)c12", "outcome": "inactive"}, {"smiles": "CCOC(=O)N1CCN(C(=O)C2CCC(=O)N(CCCN3CCCC3=O)C2)CC1", "note": "(stereo unspecified)", "outcome": "inactive"}, {"smiles": "COc1ccc(Cl)cc1C(=O)NNC(=O)CCNS(=O)(=O)c1ccccc1", "outcome": "inactive"}, {"smiles": "COc1ccccc1NS(=O)(=O)c1ccc(C)c(C(=O)Nc2cc(C)on2)c1", "outcome": "inactive"}, {"smiles": "COC(=O)c1ccc(CS(=O)(=O)c2ccc(F)cc2)o1", "outcome": "inactive"}, {"smiles": "Nc1[nH]nc2ncc3cc4ccccc4nc3c12", "outcome": "inactive"}, {"smiles": "Clc1cccc(-c2ccc(C=Nc3ccc(N4CCOCC4)cc3)o2)c1Cl", "outcome": "inactive"}, {"smiles": "COC(=O)COc1cccc2c(=O)n(CC(=O)NCc3ccccc3)ccc12", "outcome": "inactive"}, {"smiles": "O=C(CN1CCOc2ccccc21)NCc1ccc(Cl)cc1", "outcome": "inactive"}, {"smiles": "O=C(N/N=C/c1cccs1)c1cccc(NC(=O)c2ccccc2Cl)c1", "outcome": "inactive"}, {"smiles": "O=C(c1ccc(S(=O)(=O)NCC2CCCO2)cc1)N1CCN(c2cccc(Cl)c2)CC1", "note": "(stereo unspecified)", "outcome": "inactive"}, {"smiles": "O=C(CSc1nc2nn(-c3ccccc3)c(=O)c-2c2n1CCCCC2)Nc1ccc(OC(F)F)cc1", "outcome": "inactive"}, {"smiles": "COc1cc(OC)c2c(-c3cccc(-c4ccc(OC)c(OC)c4)c3)cc(=O)oc2c1", "outcome": "inactive"}, {"smiles": "COc1cc(OC)c2c(-c3cccc(-c4ccc(OC)c(F)c4)c3)cc(=O)oc2c1", "outcome": "inactive"}, {"smiles": "COc1ccc(-c2c(C)cc3oc(=O)cc(-c4ccccc4)c3c2C)cc1OC", "outcome": "inactive"}, {"smiles": "Cc1ccc(-c2cccc(-c3cc(=O)oc4ccc(C(C)(C)C)cc34)c2)cc1", "outcome": "inactive"}]}]}
